Source: PubChem BioAssay AID1159580 (chemical genetic matrix, 2015)
The whole screen tested about 5,500 compounds, of which about 2,000 (36%) were called active. Not shown: some 18% with an inconclusive outcome. Cut-off read from the data, not from the text of the source: active = normalized growth mostly below about 0.91 (no sharp cut-off); inconclusive = no clear call, values can overlap the other calls; inactive = mostly above about 0.92. This is one part of the list.

Assay: chemical genetic growth profiling, strain panel (AID 1159580);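 note: tested at 20 µM; growth read once vehicle control cultures reached saturation at 30 °C; 1 = growth at the plate median or of vehicle wells; lower values mean less growth of the strain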
Conditions: S. cerevisiae deletion strains, growth OD
[1] = locus YAL013W, strain DEP1, active compounds read low
[2] = locus YBR229C, strain ROT2, active compounds read low
[3] = locus YDL101C, strain DUN1, active compounds read low
[4] = locus YDR150W, strain NUM1, active compounds read low
[5] = locus YEL061C, strain CIN8, active compounds read low
[6] = locus YGR078C, strain PAC10, active compounds read low
[7] = locus YGR229C, strain SMI1, active compounds read low
[8] = locus YHR030C, strain SLT2, active compounds read low
[9] = locus YHR087W, strain rtc3, active compounds read low
[10] = locus YJR043C, strain POL32, active compounds read low
[11] = locus YJR075W, strain HOC1, active compounds read low
[12] = locus YLR039C, strain RIC1, active compounds read low
[13] = locus YLR058C, strain SHM2 (second series), active compounds read low
[14] = locus YLR085C, strain ARP6, active compounds read low
[15] = locus YLR262C, strain YPT6, active compounds read low
[16] = locus YML094W, strain GIM5, active compounds read low
[17] = locus YMR219W, strain ESC1, active compounds read low
[18] = locus YMR263W, strain SAP30, active compounds read low
[19] = locus YNL153C, strain GIM3, active compounds read low
[20] = locus YNL298W, strain CLA4 (second series), active compounds read low
[21] = locus YNL322C, strain KRE1, active compounds read low
[22] = locus YNR030W, strain Alg12, active compounds read low
[23] = locus YPL055C, strain LGE1, active compounds read low
[24] = locus YPL241C, strain CIN2, active compounds read low
[25] = locus YPR135W, strain CTF4, active compounds read low

Measured: normalized growth

O=[N+]([O-])c1ccc(-c2nn[nH]n2)cc1
inactive: [1] 0.992 | [2] 0.987 | [3] 0.988 | [4] 1.01 | [5] 1.01 | [6] 0.989 | [7] 0.987 | [8] 0.955 | [9] 0.993 | [10] 1.01 | [11] 0.992 | locus YKL190W, strain CNB1, active compounds read low 0.975 | [12] 0.968 | [13] 0.984 | [14] 1.04 | [15] 0.871 | [16] 1.04 | [17] 0.994 | [18] 1.01 | locus YMR307W, strain GAS1, active compounds read low 1.11 | locus YNL128W, strain TEP1, active compounds read low 0.971 | [19] 0.995 | [20] 0.965 | [21] 0.99 | [22] 0.98 | [23] 0.993 | [24] 0.999 | [25] 0.967

COC(=O)CSCCc1nc(-c2ccc([N+](=O)[O-])cc2)cs1
active: [8] 0.683 | [14] 0.717
inactive: [1] 1 | [2] 0.972 | locus YCL061C, strain MRC1, active compounds read low 0.97 | [3] 0.967 | locus YDL134C, strain PPH21, active compounds read low 0.976 | [4] 0.991 | [5] 0.986 | [6] 0.978 | [7] 0.965 | [9] 0.987 | [10] 0.971 | [11] 0.946 | [12] 0.919 | [13] 0.964 | [15] 0.915 | [16] 0.994 | [17] 0.975 | [18] 0.968 | [19] 1.01 | [20] 0.927 | [21] 0.965 | [22] 0.969 | [23] 0.971 | [24] 0.911 | [25] 0.894
